# Assay results from PubChem BioAssay (NCI).
# The panel holds about 83,000 compounds, 20% with a hit somewhere; the sample as a whole holds those more often.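 Compound tested at a single concentration for 48 hours in 96-well plates; a percent growth value below 10 was scored as active.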 Active and inactive are the calls of the source.
# Tested on: HOP-62 NSCLC
# Test: NCI-60 one-dose screen, 48 h (100 = growth as untreated, 0 = no growth, -100 = all killed)
# Details: 10 µM unless noted
# Experimental: Growth inhibition of the HOP-62 human Non-Small Cell Lung tumor cell line is measured as a screen for anti-cancer activity. Cells are grown in 96 well plates and exposed to the test compound for 48 hours. Compounds are tested at a single concentration, which is 10^-5 M for most compounds. The reported endpoint is percent growth (GI% or GIPRCNT), where numbers from 0 - 100% represent growth inhibition, and numbers from -100% - 0 represent cell death. For example, a value of 40 represents 60% growth inhibition. A value of 0 means no net growth occurred over the course of the experiment. A value of -40 indicates 40% of cells at the beginning of the experiment died by the end of the experiment. A value of -100 means all cells are dead at the end of the experiment.
# NCI-60 Human Tumor Cell Lines Screen was performed using the standard one-dose NCI protocol, which is described in more detail at https://dtp.cancer.gov/discovery_development/nci-60/default.htm.
# Compounds with GIPRCNT values below 10 were considered active. Activity score was based on GIPRCNT using the following formula: […]
# Score is 0 for GIPRCNT values of 100 or above, 50 for GIPRCNT values of 0, and 100 for GIPRCNT values of -100.
row,Structure (SMILES),growth
1,CN1CCN(/C(=N\c2sc(-c3ccccc3)nc2-c2ccccc2)c2ccccc2)CC1,97.1% (inactive)
2,CC1(C)CC[C@]2(C(=O)Nc3ccc(F)cc3)CC[C@]3(C)C(=CCC4[C@@]5(C)C[C@@H](O)[C@H](O)[C@@](C)(CO)C5CC[C@]43C)C2C1 (stereo not given in full),58.6% (inactive)
3,COc1ccc(/C=C/c2nc3ccccc3c(=O)n2CC(=O)Nc2ccc(Cl)cc2)cc1,8.06% (active)
4,C#CCOc1ccc(/C=N/Nc2nc(-c3ccc(F)cc3)cs2)cc1OC,86.9% (inactive)
5,COc1ccc(C(=O)/C=C/c2cccc(Cl)c2)cc1S(N)(=O)=O,-37.4% (active)
6,O=C(O)c1ccc(-c2ccc(/C=N/NC(=O)c3[nH]c4ccc(Br)cc4c3-c3ccccc3)o2)cc1,9.47% (active)
7,O=C(/C=C/Nc1ccc(Cl)cc1)c1ccc2c(c1)Nc1ccccc1S2,-27.5% (active)
8,CCOC(=O)/C=C/c1cccc2c1C(=O)NC(C)(c1cc3cc(Cl)ccc3oc1=O)N2 (stereo not given),55.7% (inactive)
9,C#CCOc1cc(N(CC)CC)ccc1C(C(=O)NC(C)(C)C)N(C(=O)C1CCc2cc(F)ccc2O1)c1ccc(F)c(Cl)c1 (stereo not given),77.5% (inactive)
10,COc1ccc(-c2nnc3ccc(N/N=C/c4ccc(C)cc4)nn23)cc1,70.4% (inactive)
11,COc1ccc(C(=O)/C=C/c2ccc(Oc3nc(Nc4ccc(F)cc4)nc(N(C)C)n3)c(OC)c2)cc1,100% (inactive)
12,O=C(COc1ccc(NC(=O)Nc2ccc(Cl)c(Cl)c2)cc1)N=Nc1c(O)[nH]c2ccc([N+](=O)[O-])cc12,76.4% (inactive)
13,NS(=O)(=O)c1ccc(NNC(=O)CCC(=O)c2ccccc2)cc1,100% (inactive)
14,CCCS(=O)(=O)N1CCCC(C(=O)Nc2nc3ccc(NC(=O)c4ccc(F)c(OC)c4F)cc3s2)C1 (stereo not given),68.4% (inactive)
15,COc1cc2c(c(OC)c1OC)C(=O)CC(c1cccc(NC(=O)c3cc(N)ccc3Cl)c1)O2 (stereo not given),77.3% (inactive)
16,Cc1ccc(-n2c(-c3cc4ccccc4nc3Cl)noc2=O)cc1,65.1% (inactive)
17,O=C(Cn1c(/C=C/c2ccccc2)nc2ccccc2c1=O)Nc1ccccc1,57.5% (inactive)
18,Clc1ccc(-c2ccc(OCCCN3CCN(c4ccncc4)CC3)cc2)cc1,54.3% (inactive)
19,C#C[C@]1(O)CC[C@H]2[C@@H]3CC=C4c5sc(-c6ccc([N+](=O)[O-])cc6)nc5CC[C@]4(C)[C@H]3CC[C@@]21C,23.5% (inactive)
20,CCOC(=O)C1=C(N)N(c2ccccc2)C2=C(C(=O)CC(C)(C)C2)C1c1ccc(Cl)cc1Cl (stereo not given),50.5% (inactive)

row,Structure (SMILES),growth
1,Cc1nc(Nc2ccccn2)sc1C(=O)CC(SCC(=O)Nc1ccc(Cl)cc1)c1ccccc1F (stereo not given),10.1% (inactive)
2,N#Cc1c(-c2ccc(Cl)cc2)nc2n[nH]c(-c3ccc(Cl)cc3)c2c1-c1ccc(C(F)(F)F)cc1,-24.2% (active)
3,Cc1cccc(NC(=O)[C@]23CCC(C)(C)CC2C2=CCC4[C@@]5(C)C[C@@H](O)[C@H](O)[C@@](C)(CO)C5CC[C@@]4(C)[C@]2(C)CC3)c1 (stereo not given in full),50.9% (inactive)
4,COc1ccc(-c2nc3cc(C)ccc3n2CC(=O)N=Nc2c(O)[nH]c3ccc(Cl)cc23)cc1,-50.4% (active)
5,Cc1ccc(Cc2cnc(NC(=O)c3ccc(/C=C4\SC(=S)N(C)C4=O)cc3)s2)cc1,46.4% (inactive)
6,O=C(CN1C(=O)/C(=C/c2ccccc2F)SC1=S)N1CCOCC1,119% (inactive)
7,COc1ccc2[nH]cc(-c3nnc(N)nc3-c3cn(C)c4ncc(Br)cc34)c2c1,70.2% (inactive)
8,COc1ccc(-c2nnc3ccc(N/N=C/c4ccc(O)cc4)nn23)cc1,88.4% (inactive)
9,COc1c(F)ccc(C(=O)Nc2ccc3nc(NC(=O)C4CCCN(S(=O)(=O)c5ccc(Cl)cc5)C4)sc3c2)c1F (stereo not given),102% (inactive)
10,CSc1ccccc1NC(=O)c1ccc2nnn(/C(C#N)=C/c3ccccn3)c2c1,6.29% (active)
11,O=C(/C=C/Nc1ccc2oc(=O)ccc2c1)c1cc2cc(Br)ccc2oc1=O,95.4% (inactive)
12,O=C(/C=C/c1ccc(O)c(O)c1)NC1CCOC1O (stereo not given),101% (inactive)
13,COc1ccc(-c2cc(C(=O)NCc3ccccc3)nn2-c2ccc(S(C)(=O)=O)cc2)cc1OC,99.7% (inactive)
14,O=C1Nc2ccc([N+](=O)[O-])cc2C1=Nc1ccccc1,114% (inactive)
15,N/C(=N\N=C\c1ccc([N+](=O)[O-])cc1)c1c(N)nc(=S)[nH]c1-c1ccc(Cl)cc1Cl,57% (inactive)
16,Cc1cc2c(cc1Cl)C(=O)/C(=C/c1ccc(F)cc1)O2,93.7% (inactive)
17,C=C1CCC2C3(C)COC(c4ccccc4F)OC3CCC2(C)C1CC(O)C1=CCOC1=O (stereo not given),88.2% (inactive)
18,Cc1nc(Nc2ncc(C(=O)Nc3c(C)cccc3Cl)s2)cc(N2CCN(CCCNC(=O)COc3ccc(C4CCC(=O)NC4=O)cc3)CC2)n1 (stereo not given),35.4% (inactive)
19,Cc1cccc(NC(=O)CN2CCN(c3ncnc4c3cnn4-c3ccccc3)CC2)c1,96.2% (inactive)
20,C=C1CC[C@@H]2[C@]3(C)COC(c4cn[nH]c4-c4cccc(Cl)c4)O[C@@H]3CC[C@@]2(C)[C@@H]1C/C=C1/C(=O)OCC1O (stereo not given in full),0.166% (active)
